The target of assay [1] is Estrogen receptor (Homo sapiens) (UniProt P03372). The assay can be described thus: qHTS assay for small molecule agonists of estrogen receptor alpha signaling (AID 588514; calls by dose curve;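 note: 0% = vehicle only and 100% = reference agonist; nearly all actives have a fitted effect of over 70% in size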). Summed up:
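Cells were plated at 5000/well, incubated 4 hrs at 37 C, dosed with compound titration series, incubated 18 hrs at 37 C, loaded with CCF4 dye for 2 hrs at RT, then fluorescence was read.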

Assay [2] can be described thus: qHTS assay for small molecule antagonists of peroxisome proliferator-activated receptor delta signaling (AID 588535; active = well fitted inhibition curve with a large enough effect in the signal ratio, with a control signal flat, not every such curve was filed as active; the % refers to the signal ratio;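 for max response: cells co-treated with a PPAR-delta agonist as stimulator during compound exposure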). Conditions: HEK293T PPARd-UAS-bla, beta-lactamase FRET ratio, 18 h; 460 nm channel. Summed up:
(§1)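 Reporter: UAS-bla under PPAR-delta response element, HEK293T host. Medium: 2% charcoal/dextran FBS. Dosing: titration, 18 hrs, 37 C. Detection: CCF4, 2 hrs RT, 405 ex/460 and 530 em.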

For assay [3], the target named is Peroxisome proliferator-activated receptor delta (Homo sapiens) (UniProt Q03181). The description is as above. In a few lines:
as §1

Assay [4] addresses Peroxisome proliferator-activated receptor gamma (Homo sapiens) (UniProt P37231). In words: qHTS assay for small molecule agonists of peroxisome proliferator-activated receptor gamma signaling (AID 588536; active = well fitted curve in the direction sought with a large enough effect in the signal ratio, with a control signal flat, not every such curve was filed as active; the % refers to the signal ratio;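 note: 0% = DMSO basal wells and 100% = rosiglitazone at 2 µM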). Summed up: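 Test agents, titrated, stimulated HEK293 UAS-bla cells overnight (16 h, 37 C). Substrate CCF4 was then added for two hours at room temperature before fluorescence reading.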

The nature of assay [5]: qHTS assay for small molecule agonists of retinoid X receptor alpha signaling (AID 588544; calls by dose curve;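 for activation: 0% = DMSO basal wells and 100% = reference agonist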). Conditions: HEK293T RXRa-UAS-bla, beta-lactamase reporter, 18 h; 530 nm emission.
The target in assay [6] is Thyroid hormone receptor beta (Homo sapiens) (UniProt P10828). In words: qHTS assay for small molecule agonists of thyroid hormone receptor beta signaling (AID 588545; calls by dose curve). In a few lines:
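HEK 293 TR-UAS-bla; agonist mode; 18 hrs, 37 C; CCF4, ex 405/em 460 and 530 nm; norm. T3 10 nM = 100%, DMSO = 0%; Hill fit → EC50, efficacy.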

Assay [7] is described as follows: qHTS assay for small molecule antagonists of retinoid X receptor alpha signaling (AID 588546; active = well fitted inhibition curve with a large enough effect in the signal ratio, with a control signal flat, not every such curve was filed as active; the % refers to the signal ratio;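 note: cells stimulated with 9-cis-retinoic acid as agonist; % is set by controls: 0 for no effect and ±100 for the full control effect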). Conditions: HEK293T RXRa-UAS-bla, beta-lactamase ratio, antagonist mode; measured here: W530 green channel, cytotoxicity proxy. In a few lines: (§2)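 Beta-lactamase reporter inhibition, read as CCF4 fluorescence ratio (ex 405, em 460/530 nm) after 2 h at RT. HEK293T UAS-bla cells, 2500/well, were stimulated with 9-cis-RA at 500 or 100 nM final alongside test compound for 18 h at 37 C.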

In assay [8] the target is Retinoic acid receptor RXR-alpha (Homo sapiens) (UniProt P19793). The description is as above. Particulars: HEK293T RXRa-UAS-bla, beta-lactamase ratio, antagonist mode. Summed up: as §2
Assay [9] concerns the target Thyroid hormone receptor beta (Homo sapiens) (UniProt P10828). In words: qHTS assay for small molecule antagonists of thyroid hormone receptor beta signaling (AID 588547; active = well fitted inhibition curve with a large enough effect in the signal ratio, with a control signal flat, not every such curve was filed as active; the % refers to the signal ratio;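 note: cells stimulated with 0.4 nM T3 agonist during compound exposure; series mostly up to about 77 µM; % is set by controls: 0 for no effect and ±100 for the full control effect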). Conditions: TR-UAS-bla HEK293, beta-lactamase ratio, antagonist mode, 18 h. Summed up: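 TR-UAS-bla GripTite HEK293 cells in 2% charcoal/dextran FBS medium were preincubated 4 h at 37 C, given compound (0.59 nM to 92 uM) plus 0.4 nM T3 (final) for 18 h, then CCF4 for 2 h at RT; Hill fit gave IC50.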

Assay [10] is described as follows: qHTS assay for small molecule activators of the p53 signaling pathway (AID 651743; active = well fitted activation curve with a large enough effect in the signal ratio, not every such curve was filed as active; the % refers to the signal ratio; note: series mostly up to about 92 µM; % of control where 0% means no effect). Particulars: HCT-116 p53RE-bla, beta-lactamase FRET ratio, 16 h; activation: stronger effect = higher value. Summed up: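 Cell-based beta-lactamase reporter (p53 response elements, HCT-116 background). After a 5-hour preincubation, cells received compound for 16 hours at 37 C; substrate development ran 2 hours at room temperature.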

Assay [11] in a line: qHTS assay for environmental chemicals that activate the Aryl hydrocarbon Receptor (AhR) signaling pathway (AID 651777). Note: % of control where 0% means no effect; nearly all actives have a fitted effect of over 15% in size. Conditions: 1A2-DRE human hepatoma cells, luciferase, 24 h; activation: stronger effect = higher value. In a few lines: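 Quantitative HTS in stably transfected human liver-derived cells whose luciferase gene sits downstream of the CYP1A2 promoter and dioxin response element. After 24 hr exposure at 37 C, One-Glo luminescence was measured.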

Assay [12] has as its target Peroxisome proliferator-activated receptor alpha (Homo sapiens) (UniProt Q07869). In words: qHTS assay for small molecule agonists of the peroxisome proliferator-activated receptor alpha (PPARalpha) signaling pathway (AID 651778). Note: % of control where 0% means no effect. Conditions: PathHunter PPARalpha complementation, chemiluminescence, 6 h; max response: stronger effect = higher value. Summed up: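 Cells plated at 2,000/well and held overnight at 37 C, 5% CO2, then compound added by pin tool for 6 hr; after PathHunter detection reagent and 60 min at room temperature, chemiluminescence from enzyme complementation was read.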

Assay [13] in a line: qHTS assay for small molecule agonists of the antioxidant response element (ARE) signaling pathway measured by Nrf2-dependant transcriptional activity (AID 720636; active = well fitted curve in the direction sought with a large enough effect in the repeat runs; an effect the other way counts as inactive or inconclusive; note: % of control where 0% means no effect). Summed up: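 Quantitative HTS format in HepG2 cells stably expressing an ARE-luciferase reporter; 16 hr compound treatment at 37 C, luciferase signal detected with ONE-Glo.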
Assay [14] is described as follows: qHTS assay for small molecule agonists of the antioxidant response element (ARE) signaling pathway measured by Nrf2-dependant transcriptional activity - cell viability counter screen (AID 720653; active = well fitted curve in the direction sought with a large enough effect in the repeat runs; an effect the other way counts as inactive or inconclusive; note: % is set by controls: 0 for no effect and ±100 for the full control effect). Conditions: ARE-bla HepG2 viability, CellTiter-Glo ATP luminescence, 16 h; max response: stronger effect = lower value. Summed up: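 ARE-bla HepG2 cells (2,000/well) rested 5 hrs at 37C/5% CO2, then exposed to compounds in DMSO for 16 hrs. Viability was read in the same wells as intracellular ATP by luminescence, 30 min at room temperature after reagent addition.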

Assay [15] is described as follows: qHTS assay for cell viability of HEK293 cells (AID 743288). Note: % is set by controls: 0 for no effect and ±100 for the full control effect; nearly all actives have a fitted effect of over 50% in size. Conditions: ATP luminescence (CellTiter-Glo), 18 h; max response: stronger effect = lower value. In a few lines: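 The Tox21 protocol used parental HEK293 cells treated for 18 h at 37 C with compounds delivered by pintool; ATP-coupled luminescence after 30 min at room temperature gave viability.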
Assay [16] can be described thus: qHTS assay for cell viability of the p53RE-bla HCT-116 cell line (AID 743292). Note: % is set by controls: 0 for no effect and ±100 for the full control effect; nearly all actives have a fitted effect of over 55% in size. Summed up: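 Viability of compound-treated p53RE-bla HCT-116 cells is taken from ATP-dependent luciferase luminescence. Treatment lasts 16 h at 37 C after a 5 h settling period; detection follows 30 min at room temperature.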
The target of assay [17] is Nuclear receptor subfamily 1 group I member 2 (Rattus norvegicus) (UniProt Q9R1A7). In words: qHTS assay for small molecule activators of the rat pregnane X receptor (rPXR) signaling pathway (AID 651751; call rule not given here; note: 0% is about no effect). Conditions: rPXR reporter cells, luciferase (One-Glo), 24 h.
Assay [18] can be described thus: qHTS assay for small molecule activators of the human pregnane X receptor (PXR) signaling pathway (AID 720659; call rule not given here; note: 0% is about no effect).
The target of assay [19] is Vitamin D3 receptor (Homo sapiens) (UniProt P11473). In words: qHTS assay for small molecule antagonists of vitamin D receptor signaling (AID 588541; calls by dose curve;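 note: receptor activated by calcitriol during compound treatment; series mostly up to about 77 µM; % is set by controls: 0 for no effect and ±100 for the full control effect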). Summed up: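 VDR-UAS-bla HEK293T cells (2000/well, 2% charcoal-stripped FBS) were treated with titrated compounds plus 1-alpha,25-dihydroxyvitamin D3 (50 nM or 3 nM final) for 16 h at 37 C. CCF4 beta-lactamase fluorescence was read; Hill fits gave IC50.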

For assay [20], the target named is Retinoic acid receptor RXR-alpha (Homo sapiens) (UniProt P19793). In words: qHTS assay for small molecule agonists of retinoid X receptor alpha signaling (AID 588544).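 For activation: 0% = DMSO basal wells and 100% = reference agonist.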

Inconclusive results are not listed. Active and inactive are the calls of the source. Unless noted, calls come from the whole dose curve; as a rule, active = well fitted curve in the direction sought with a large enough effect; inconclusive = small, poorly fitted or top-dose-only effect, or another doubt; inactive = no such curve, though single readings can be large; an effect the other way counts as inactive or inconclusive.

Thyroid hormone receptor beta (Homo sapiens), sequence (P10828 whole entry, looked up): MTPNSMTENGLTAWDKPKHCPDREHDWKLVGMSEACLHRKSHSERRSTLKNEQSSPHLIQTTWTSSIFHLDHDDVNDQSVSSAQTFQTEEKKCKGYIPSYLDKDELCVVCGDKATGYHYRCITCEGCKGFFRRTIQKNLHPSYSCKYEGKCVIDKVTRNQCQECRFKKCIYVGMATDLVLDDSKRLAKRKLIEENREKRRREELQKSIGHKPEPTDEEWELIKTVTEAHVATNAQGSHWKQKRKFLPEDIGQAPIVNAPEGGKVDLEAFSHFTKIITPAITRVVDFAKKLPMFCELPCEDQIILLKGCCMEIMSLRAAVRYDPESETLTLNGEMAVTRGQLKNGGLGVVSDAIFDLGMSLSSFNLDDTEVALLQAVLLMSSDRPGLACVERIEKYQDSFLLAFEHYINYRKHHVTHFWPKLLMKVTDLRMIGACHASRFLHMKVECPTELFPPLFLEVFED
Retinoic acid receptor RXR-alpha (Homo sapiens), sequence (P19793 whole entry, looked up): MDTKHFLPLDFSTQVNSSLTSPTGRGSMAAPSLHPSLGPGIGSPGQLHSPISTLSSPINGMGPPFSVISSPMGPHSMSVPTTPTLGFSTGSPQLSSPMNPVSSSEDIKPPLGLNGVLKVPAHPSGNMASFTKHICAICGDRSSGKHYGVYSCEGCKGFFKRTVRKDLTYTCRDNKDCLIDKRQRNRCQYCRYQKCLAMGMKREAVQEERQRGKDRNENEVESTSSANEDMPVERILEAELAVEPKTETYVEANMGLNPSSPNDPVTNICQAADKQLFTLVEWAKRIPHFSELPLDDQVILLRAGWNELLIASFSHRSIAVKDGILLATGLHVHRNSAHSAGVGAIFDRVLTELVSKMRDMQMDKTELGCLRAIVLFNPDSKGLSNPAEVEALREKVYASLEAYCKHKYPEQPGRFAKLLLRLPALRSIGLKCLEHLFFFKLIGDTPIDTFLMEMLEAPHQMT
Peroxisome proliferator-activated receptor alpha (Homo sapiens), sequence (Q07869 whole entry, looked up): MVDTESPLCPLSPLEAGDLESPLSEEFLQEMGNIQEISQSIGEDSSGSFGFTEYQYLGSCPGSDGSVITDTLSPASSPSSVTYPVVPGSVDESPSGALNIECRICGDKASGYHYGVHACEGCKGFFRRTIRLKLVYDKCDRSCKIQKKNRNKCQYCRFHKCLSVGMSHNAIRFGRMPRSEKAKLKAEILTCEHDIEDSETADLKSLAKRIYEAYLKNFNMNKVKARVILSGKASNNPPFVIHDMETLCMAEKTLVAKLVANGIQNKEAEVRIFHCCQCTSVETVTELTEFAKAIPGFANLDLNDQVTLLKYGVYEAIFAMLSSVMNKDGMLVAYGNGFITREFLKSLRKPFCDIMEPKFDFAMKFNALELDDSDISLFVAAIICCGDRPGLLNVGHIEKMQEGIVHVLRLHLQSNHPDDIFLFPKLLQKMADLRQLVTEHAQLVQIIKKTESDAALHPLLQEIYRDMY
Nuclear receptor subfamily 1 group I member 2 (Rattus norvegicus), sequence (Q9R1A7 whole entry, looked up): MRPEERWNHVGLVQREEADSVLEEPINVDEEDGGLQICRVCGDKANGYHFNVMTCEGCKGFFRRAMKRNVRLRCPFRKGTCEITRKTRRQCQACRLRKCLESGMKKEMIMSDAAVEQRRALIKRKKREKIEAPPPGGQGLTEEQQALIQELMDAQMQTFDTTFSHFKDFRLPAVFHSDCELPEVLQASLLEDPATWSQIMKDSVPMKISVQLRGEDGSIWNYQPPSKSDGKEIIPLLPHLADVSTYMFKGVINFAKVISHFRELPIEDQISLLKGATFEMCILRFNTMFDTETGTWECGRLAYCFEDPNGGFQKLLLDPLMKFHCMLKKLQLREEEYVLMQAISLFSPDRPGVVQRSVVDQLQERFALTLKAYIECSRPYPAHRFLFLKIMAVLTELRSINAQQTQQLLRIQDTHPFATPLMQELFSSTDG
Peroxisome proliferator-activated receptor delta (Homo sapiens), sequence (Q03181 whole entry, looked up): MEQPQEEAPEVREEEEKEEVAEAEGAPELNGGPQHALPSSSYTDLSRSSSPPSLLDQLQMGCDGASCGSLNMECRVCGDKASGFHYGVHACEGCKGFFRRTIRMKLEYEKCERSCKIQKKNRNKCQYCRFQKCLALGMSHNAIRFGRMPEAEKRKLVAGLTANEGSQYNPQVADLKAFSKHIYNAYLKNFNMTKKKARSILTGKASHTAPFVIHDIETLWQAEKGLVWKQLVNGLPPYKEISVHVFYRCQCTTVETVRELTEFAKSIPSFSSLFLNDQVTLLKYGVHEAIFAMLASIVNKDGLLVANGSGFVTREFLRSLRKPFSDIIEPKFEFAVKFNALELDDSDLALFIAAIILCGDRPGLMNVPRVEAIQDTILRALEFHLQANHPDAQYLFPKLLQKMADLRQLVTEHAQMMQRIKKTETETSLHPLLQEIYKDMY
Vitamin D3 receptor (Homo sapiens), sequence (P11473 whole entry, looked up): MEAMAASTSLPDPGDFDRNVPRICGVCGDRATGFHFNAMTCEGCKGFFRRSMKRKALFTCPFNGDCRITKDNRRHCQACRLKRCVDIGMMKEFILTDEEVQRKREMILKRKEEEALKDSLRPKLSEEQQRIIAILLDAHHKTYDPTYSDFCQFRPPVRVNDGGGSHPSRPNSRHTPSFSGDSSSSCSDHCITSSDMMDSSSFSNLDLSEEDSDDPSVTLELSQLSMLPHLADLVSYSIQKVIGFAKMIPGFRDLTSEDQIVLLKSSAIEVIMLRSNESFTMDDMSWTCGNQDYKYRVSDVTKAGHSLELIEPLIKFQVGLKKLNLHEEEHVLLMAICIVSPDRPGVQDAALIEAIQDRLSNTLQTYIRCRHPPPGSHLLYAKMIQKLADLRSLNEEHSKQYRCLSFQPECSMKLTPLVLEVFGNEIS
Peroxisome proliferator-activated receptor gamma (Homo sapiens), sequence (P37231 whole entry, looked up): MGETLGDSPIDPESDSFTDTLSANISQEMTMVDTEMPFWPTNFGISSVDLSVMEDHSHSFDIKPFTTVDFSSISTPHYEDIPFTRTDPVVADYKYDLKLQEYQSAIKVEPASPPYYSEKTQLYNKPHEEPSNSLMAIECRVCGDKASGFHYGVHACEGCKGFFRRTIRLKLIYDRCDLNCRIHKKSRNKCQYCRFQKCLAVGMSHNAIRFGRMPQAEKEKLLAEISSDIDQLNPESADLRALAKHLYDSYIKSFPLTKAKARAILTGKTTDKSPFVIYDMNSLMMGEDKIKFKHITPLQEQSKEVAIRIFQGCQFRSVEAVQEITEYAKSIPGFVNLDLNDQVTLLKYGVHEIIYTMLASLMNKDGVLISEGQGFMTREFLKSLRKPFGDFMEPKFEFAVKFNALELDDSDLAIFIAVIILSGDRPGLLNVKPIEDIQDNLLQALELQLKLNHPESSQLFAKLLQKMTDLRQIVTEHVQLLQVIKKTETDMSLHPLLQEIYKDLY
Estrogen receptor (Homo sapiens), sequence (P03372 whole entry, looked up): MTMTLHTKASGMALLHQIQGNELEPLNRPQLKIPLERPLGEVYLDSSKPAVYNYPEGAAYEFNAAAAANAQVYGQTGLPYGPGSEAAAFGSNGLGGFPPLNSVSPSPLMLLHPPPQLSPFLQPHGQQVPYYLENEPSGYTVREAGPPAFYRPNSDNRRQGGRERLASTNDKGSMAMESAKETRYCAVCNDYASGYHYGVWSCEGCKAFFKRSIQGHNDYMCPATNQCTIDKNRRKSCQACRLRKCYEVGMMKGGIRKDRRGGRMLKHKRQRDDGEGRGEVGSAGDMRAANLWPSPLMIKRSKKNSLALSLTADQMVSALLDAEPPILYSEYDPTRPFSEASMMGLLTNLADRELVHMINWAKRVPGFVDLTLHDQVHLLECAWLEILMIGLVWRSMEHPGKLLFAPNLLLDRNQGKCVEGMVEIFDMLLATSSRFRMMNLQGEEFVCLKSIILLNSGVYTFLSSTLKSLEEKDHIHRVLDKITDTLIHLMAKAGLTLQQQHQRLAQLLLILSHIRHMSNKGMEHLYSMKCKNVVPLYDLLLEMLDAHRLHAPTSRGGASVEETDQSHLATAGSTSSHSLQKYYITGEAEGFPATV

On to `CCCCCCCCCCCCCCCCCC#N`, for which the Potency result in assay [1], in assay [3], in [6], in assay [13] and in [16] was “inactive” throughout. In addition, the max response in [2] is 1.68%; in assay [5] it was -14.7%; in assay [7] it was -8.8%; in assay [8], -4.3% (inactive); in assay [12] it was 3.6% (inactive); in assay [14], 11.9% (inactive). The max response is -12.8% (inactive) in assay [15] and 2.15% (inactive) in [17]. In addition, the result in assay [4] and in assay [18] was inactive. In addition, in assay [9], the activity change % (negative = inhibition) was 11.1% (inactive). Also, the activation in assay [10] was -6.64% (inactive); in [11], 2.76% (inactive).
As to `CC1(C)C(=O)N(Br)C(=O)N1Br`, the max response in assay [2] was -25.7%; in [5] it was -13.9%; in assay [7], -0.87%; in [12], -2.02% (inactive); in assay [14], -10.4% (inactive); in assay [15] it was -3.78% (inactive). For the same compound, in [17], the max response is -0.134% (inactive). For the same compound, the Potency entry in assay [3], in [19], in [20], in assay [6], in assay [13] and in assay [16] was “inactive” in each case. Further, the call in [4] and in [18] was inactive. Also, in assay [9], the activity change % (negative = inhibition) was 6.14% (inactive). Besides, the activation was -3.66% (inactive) in assay [10] and 1.3% (inactive) in assay [11].
For the compound `CCCCC(CC)COC(=O)/C=C\C(=O)OCC(CC)CCCC` (configuration not stated), the max response was 14.1% in assay [2]; 1.27% in [5]; -16.2% in assay [7]; -0.882% (inactive) in assay [12]; -2.59% (inactive) in [14]; -2.82% (inactive) in [15]. In [17], the max response is -1.19% (inactive). Also, the Potency entry in assay [3], in assay [19], in [20], in [13] and in assay [16] was “inactive” each time. The call in assay [4] and in [18] was inactive. Also, the activation in assay [10] was -1.03% (inactive); in assay [11], 0.172% (inactive).
Regarding `CCOC(=O)c1ccccc1C`, the result in assay [4] and in assay [18] was inactive. In addition, the max response in assay [5] is -8.14%; in assay [7], -9.25%; in assay [8], 1.73% (inactive); in assay [12] it was -0.0686% (inactive); in [14], 0.0878% (inactive); in assay [15] it was 0.0695% (inactive). Also, the max response in assay [17] was 1% (inactive). In addition, the Potency entry in assay [20], in assay [6], in assay [13] and in assay [16] was “inactive” in each case. The activity change % (negative = inhibition) in assay [9] is -2.99% (inactive). Also, the activation in assay [10] is 2.88% (inactive); in [11] it was -0.718% (inactive).
With `O=C1CCC(C2CCCCC2)CC1`, the result in assay [4] and in assay [18] was inactive. For the same compound, the Potency result in assay [19], in assay [20], in assay [6], in [13] and in assay [16] was “inactive” in each case. For the same compound, the max response in assay [5] was -15.9%; in [7], -11.9%; in assay [8], -6.4% (inactive); in assay [12] it was -1.16% (inactive); in [14], -5.5% (inactive); in assay [15], -5.89% (inactive). The max response in assay [17] was -0.198% (inactive). The activation in assay [10] is -4.16% (inactive); in assay [11] it was -0.377% (inactive).
With `COC(OC)(C(=O)c1ccccc1)c1ccccc1`, the max response in assay [2] is 13.5%; in assay [5], -1.48%; in [7] it was -15.2%; in assay [8] it was -6.2% (inactive); in [12] it was -0.253% (inactive); in assay [14], 5.37% (inactive). The max response in assay [15] was -5.41% (inactive); in [17], 3.76% (inactive). Moreover, the Potency entry in assay [3], in assay [19], in assay [20], in assay [6], in [13] and in assay [16] was “inactive” throughout. Further, the compound was called inactive in [4] and in [18]. For the same compound, the activity change % (negative = inhibition) in assay [9] is -4.01% (inactive). In assay [11], the activation was 1.33% (inactive).

The values above are taken from PubChem BioAssay (NCATS).
